According to paper PMC4336329 (PLoS ONE, 2015):
The campaign covered roughly 310,000 compounds. About 2,200 (0.71%) showed an effect of 50% or more. The effect is printed as a negative number. For the sample, strong results were picked, then their nearest neighbours and some compounds at random.

biological target: human ether-à-go-go-related gene (hERG) potassium channel (human, UniProt Q12809); test: primary screen, population patch clamp on CHO cells stably expressing hERG; higher = less effect of the substance
Sequence (Q12809 whole entry, looked up): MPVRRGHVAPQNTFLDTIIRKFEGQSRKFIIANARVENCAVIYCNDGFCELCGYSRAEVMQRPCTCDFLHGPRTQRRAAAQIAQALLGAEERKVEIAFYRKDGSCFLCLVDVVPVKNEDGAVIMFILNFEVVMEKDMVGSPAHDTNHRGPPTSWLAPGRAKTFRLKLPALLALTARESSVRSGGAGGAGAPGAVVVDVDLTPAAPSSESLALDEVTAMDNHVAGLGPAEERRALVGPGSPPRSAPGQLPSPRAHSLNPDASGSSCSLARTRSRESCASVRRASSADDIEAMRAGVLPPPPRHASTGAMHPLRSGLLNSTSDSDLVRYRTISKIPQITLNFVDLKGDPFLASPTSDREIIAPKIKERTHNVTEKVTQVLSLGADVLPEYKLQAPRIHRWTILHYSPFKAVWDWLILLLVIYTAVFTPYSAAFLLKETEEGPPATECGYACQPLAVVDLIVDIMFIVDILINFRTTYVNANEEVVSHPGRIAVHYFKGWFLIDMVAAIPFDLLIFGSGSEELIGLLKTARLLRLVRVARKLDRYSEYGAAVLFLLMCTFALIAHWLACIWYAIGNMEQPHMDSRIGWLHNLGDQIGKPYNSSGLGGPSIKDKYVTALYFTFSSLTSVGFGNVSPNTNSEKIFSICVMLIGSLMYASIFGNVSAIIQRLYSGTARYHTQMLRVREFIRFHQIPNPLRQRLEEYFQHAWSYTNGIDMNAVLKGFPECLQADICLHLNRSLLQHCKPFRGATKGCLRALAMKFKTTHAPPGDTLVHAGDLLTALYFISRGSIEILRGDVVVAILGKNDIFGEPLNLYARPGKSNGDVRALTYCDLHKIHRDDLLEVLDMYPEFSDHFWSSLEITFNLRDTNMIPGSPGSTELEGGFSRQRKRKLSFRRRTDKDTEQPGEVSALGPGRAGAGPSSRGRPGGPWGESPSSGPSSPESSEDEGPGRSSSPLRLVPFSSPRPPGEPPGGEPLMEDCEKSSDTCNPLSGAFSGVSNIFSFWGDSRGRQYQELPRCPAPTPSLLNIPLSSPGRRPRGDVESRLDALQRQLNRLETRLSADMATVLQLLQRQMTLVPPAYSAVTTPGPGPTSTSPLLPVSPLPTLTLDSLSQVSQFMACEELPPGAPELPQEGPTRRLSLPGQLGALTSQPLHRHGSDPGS
Description: Briefly, Chinese hamster ovary (CHO) cells stably expressing the hERG channel were dislodged from tissue culture flasks and dispensed into PPC plates. […] During the recording, background leak currents were estimated by a 100 ms step to -80 mV from an initial holding potential of -70 mV and subtracted from the subsequent current measurement. The campaign was conducted in two phases using slight differences in recording protocol. In the first phase, the initial voltage pulse used a 100 ms step to -30 mV from a holding potential of -70 mV, a 2 s conditioning step to +25 mV, and a 2 s test step to -30 mV. During the second phase of the screen, the potential during the conditioning step was raised to +45 mV. In both phases of the campaign, a secondary voltage pulse was applied using the same parameters as the second phase initial pulse. The initial and secondary pulses were applied in the absence of compound, and upon application of 1 μM and 10 μM test concentrations. Small molecule effects on hERG current density were quantified by […].

Row | SMILES | hERG current change (%, negative = inhibition) at 1uM
1 | O=C(Cn1nc(C(F)(F)F)cc1C1CC1)Nc1ccccc1F | 16.1%
2 | CCN(CC(=O)Nc1ccc(C(=O)OC)cc1)C1CCCCC1 | 16.3%
3 | CC(=O)Oc1ccc(/C=C(\NC(=O)c2ccco2)C(=O)NCc2ccco2)cc1 | -11%
4 | Cc1nonc1C(=O)N1CCCC(N2CCN(c3ccc(F)cc3)CC2)C1 (stereo not shown) | -17.7%
5 | Cc1ccc(NC(=O)C2CC(=O)N(CCc3ccccc3)C2)c(C)c1 (stereo not shown) | 2.1%
6 | CCOc1ccc(NS(=O)(=O)c2ccc3c(c2)N(C(C)=O)CCO3)cc1 | 17%
7 | C/C(=N/O)c1ccc2c(c1)OCCOCCOc1cc(/C(C)=N/O)ccc1OCCOCCO2 | -79.7%
8 | CCCCN(C)C(=O)C1CCN(C/C(C)=C/c2ccccc2)CC1.O=C(O)C(=O)O | -54.3%
9 | COCCOC(=O)c1c(NC(=O)CNc2ccc(C)c(F)c2)sc(C(N)=O)c1C | 11%
10 | CC(=O)Nc1ccc(S(=O)(=O)N2CCN(S(=O)(=O)c3ccccc3)CC2)cc1 | 10.1%
11 | CN(C)Cc1c(O)ccc2occ(C(=O)c3ccccc3)c12 | -16.4%
12 | COc1ccc(CN(C(=O)CN2C(=O)c3ccccc3S2(=O)=O)C(C(=O)NCC2CCCO2)c2ccco2)cc1 (stereo not shown) | -2.31%
13 | CC(C)(C)OC(=O)N/N=C\c1ccc(OC(=O)c2ccco2)cc1 | 10.8%
14 | Cc1ccc(C)c(NC(=S)NCCSc2ccc(Cl)cc2)c1 | 11.9%
15 | O=S(=O)(Nc1cc(S(=O)(=O)N2CCOCC2)ccc1N1CCOCC1)c1ccc2c(c1)OCCO2 | 28.4%
16 | CCNc1nc(N2CCCC2)nc(N2CCCC2)n1 | 0.687%
17 | O=C(c1cccc([N+](=O)[O-])c1)N1CCN(C(=O)c2ccco2)CC1 | 0.101%
18 | Cc1ccc(Nc2nc(N)nc(CN3CCCCCC3)n2)cc1 | -45.2%
19 | S=C1NC(c2ccccc2)N2C(=S)NC(c3ccccc3)N12 (stereo not shown) | 3.38%

Row | SMILES | hERG current change (%, negative = inhibition) at 1uM
20 | O=C(CCN1CCN(c2ccc(F)cc2)CC1)Nc1ccccc1F | -9.21%
21 | CCOC(=O)C1CCCCN1C(=O)CCc1c(C)nc2cc(-c3ccccc3)nn2c1C (stereo not shown) | -14%
22 | COc1ccc2nc(C)cc(NCCN3CCOCC3)c2c1 | 12.3%
23 | O=C(Nc1cccc(NC(=O)c2ccc(Cl)cc2)n1)c1ccc(Cl)cc1 | 14.3%
24 | CC1CC(C)CN(CC(=O)c2cccs2)C1 (stereo not shown) | -7.65%
25 | CS(=O)(=O)N1CCN(c2ccccc2NC(=O)c2ccc3c(c2)OCCO3)CC1 | 9.09%
26 | CCc1ccc(NC(=O)CN2CCC(C(=O)c3ccc(OC)cc3)CC2)cc1 | -3.64%
27 | O=C(NCC(c1cccs1)N1CCOCC1)c1cc(S(=O)(=O)N2CCOCC2)c(Cl)cc1Cl (stereo not shown) | 6.08%
28 | OCCC1CN(CCCc2ccccc2)CCN1CCc1ccccc1 (stereo not shown) | -32.3%
29 | c1ccc(Cc2noc(CN3CCN(C4CCc5ccccc5C4)CC3)n2)cc1 (stereo not shown) | -76.1%
30 | CC(=O)N1CCN(C(=O)c2ccc(OC3CCN(CCc4ccccc4)CC3)cc2)CC1 | 14.6%
31 | O=C(NNC(=O)c1cccs1)c1ccc(Cl)cc1 | 9.36%
32 | O=C(CN1CCN(S(=O)(=O)N2CCCCCC2)CC1)Nc1ccc(F)cc1 | -75.1%
33 | O=C(CN1CCCC1)Nc1ccc(F)cc1 | 16.6%
34 | Cc1cc(C(=O)N2CCCC(N3CCN(c4ccc(F)cc4)CC3)C2)no1 (stereo not shown) | -19.1%
35 | CC1(C)Cc2c(c(=S)nc(-c3ccccc3)n2CCN2CCOCC2)CO1 | 6.74%
36 | Cl.O=C(NCCCn1ccnc1)c1ccc(N2CCCCCC2)c([N+](=O)[O-])c1 | -51.6%
37 | CN(CC1CCCN(CCc2cccc(C(F)(F)F)c2)C1)C(=O)c1ccc2nc[nH]c2c1 (stereo not shown) | 5.78%
38 | Cc1ccc(-c2nnc3n2N=C(c2ccc(Br)cc2)CS3)cc1 | 4.56%

Row | SMILES | hERG current change (%, negative = inhibition) at 1uM
39 | CCCc1n[nH]c2c1/C(=N\OCC)CC(C)(C)C2 | 12.8%
40 | CCCCCC(=O)N1CCN(CCN=CC2=C(O)CC(c3ccc(OC)cc3)CC2=O)CC1 (stereo not shown) | -54.5%
41 | Cc1cc(C)c(CN2CCCC(CNC(=O)c3ccc(F)cc3)C2)c(-n2cccn2)c1 (stereo not shown) | -85.4%
42 | CC(=O)c1cc(CN2CCC(n3nccc3NC(=O)c3ccccc3C)CC2)cs1 | -15.8%
43 | COc1ccc(C(=O)NC2CCCCCC2)cc1OC1CCN(C(C)=O)CC1 | 7.33%
44 | Cc1ccc(-c2sc(C)nc2CC(=O)O)cc1 | 7.75%
45 | Cl.NS(=O)(=O)c1ccc(CCNCc2ccccc2OCc2ccc(Cl)cc2)cc1 | -70.5%
46 | COc1ccc(-c2cc(-c3cccs3)nc(OC)c2C#N)cc1OC | 24.6%
47 | CCOc1cc(C(=O)Nc2cccc3ncccc23)cc(OCC)c1OCC | -2.81%
48 | COc1ccc(NC(=O)Cn2nnc(-c3ccccc3F)n2)cc1 | 8.09%
49 | COc1cn(-c2ccccc2)nc1C(=O)Nc1ccc(C)cc1Cl | 11.4%
50 | Cc1cccc(OCC(=O)N2CCN(C(=O)COc3ccc(Cl)cc3)CC2)c1 | -56.6%
51 | COc1ccccc1CC(=O)N1CCN(c2ccc([N+](=O)[O-])cc2)CC1 | -8.15%
52 | COc1ccc(C[C@H]2CN3C(=NC[C@H]3Cc3ccccc3)N2CCNC(=O)CCC2CCCCC2)cc1 | -49.2%
53 | COc1cc(C)c(CN2CCN(CC(=O)Nc3ccccc3C(=O)NC3CC3)CC2)cc1OC | -87.6%
54 | N=c1c(C(=O)NCC2CCCO2)cc2c(=O)n3ccccc3nc2n1Cc1ccc(F)cc1 (stereo not shown) | -82.7%
55 | CN(C)/C=N/c1ncc(C(=O)c2ccc(Cl)cc2Cl)s1 | -4.09%
56 | Cl.Oc1ccc(CCNc2c3ccccc3nc3ccccc23)cc1O | -3.93%
